High-throughput results (PubChem BioAssay)
Spn MK inh – inhibitors of Streptococcus pneumoniae mevalonate kinase; purified MK, PK/LDH-coupled NADH absorbance 340 nm; inhibition, % at 10 µM; 65,000 compounds, 0.48% hits; AID 555;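 active means ranked among the strongest by inhibition in the single 10 µM screen, a fixed top-ranked set picked for dose follow-up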
Fluor 339 460 – intrinsic fluorescence of library compounds, ex339/em460 – biochemical, MLSMR library, data from DPM-DC assay, artefact control, profiling panel; compound autofluorescence, ex339/em460 nm, NADH buffer; active compounds read high; 1 = no-compound wells, NADH background; fluorescence fold increase at 10 µM; 65,000 compounds, 5.5% hits;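 active means at 10 µM, mean starting fluorescence two-fold or more over control wells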;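 further: signal is the first read of a kinetic run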
NADH coupling – inhibitors of enzymes used to reach an NAD/NADH endpoint | 65,000 compounds, 0.02% hits | IC50, µM (highest dose often 10 µM) | coupled PK/LDH NADH assays, four targets;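 active means single-dose screening hits from any of four coupled enzyme assays that gave an IC50 when retested across doses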;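 further: the DPM-DC format reads NADH fluorescence rather than 340 nm absorbance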
Spn DPM-DC inh – blocks S. pneumoniae diphosphomevalonate decarboxylase. purified DPM-DC, PK/LDH coupled NADH fluorescence. calls only at 10 µM. 65,000 compounds, 0.49% hits;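 active means the 320 compounds with the highest percent inhibition in the single-dose primary screen, excluding strongly autofluorescent ones, cut at about 32% in these data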;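 further: kinetic rate of NADH fluorescence loss reporting ADP formed by the decarboxylase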
Spn PMK inh – blocks S. pneumoniae phosphomevalonate kinase; purified PMK, PK/LDH-coupled NADH absorbance 340 nm; inhibition, % at 10 µM; 65,000 compounds, 0.49% hits; AID 539;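 active means top-ranked compounds by inhibition in the single 10 µM screen, taking a fixed number of the strongest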
Abs 340nm – absorbance at 340 nm; compound absorbance at 340 nm, fold over control; fold change at 10 µM; 65,000 tested, under 10 active; AID 708;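 active means at 10 µM dose, initial 340 nm absorbance at least 2 fold that of control wells; inactive means change under 2 fold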;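 further: initial absorbance extrapolated from kinetic A340 decline of NADH oxidation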
Large screens that a line does not name were inactive; [ ] = another dose, or the depositor's remark. A selection: hits, their analogues and other compounds. The true share with any hit is near 6.3%.

O=C(NCCc1ccccc1)c1ccccc1NS(=O)(=O)N1CCCC1	Fluor 339 460 3.4 (not shown: Spn DPM-DC inh)
COc1ccc(O)c(-c2cc(-c3cccs3)[nH]n2)c1	none
COC(=O)c1oc2ccc(Br)cc2c1NC(=O)c1ccccc1	Fluor 339 460 3.17
COc1ccccc1N1CCN(C(CNC(=O)c2ccco2)c2cccnc2)CC1 (stereo not given)	none
CC(c1ccccc1)n1cc(C(=O)NCCN2CCOCC2)nn1 (stereo not given)	none
C=CCn1c(N)c(C(=O)NCC2CCCO2)c2nc3ccccc3nc21 (stereo not given)	Fluor 339 460 3.8 (not shown: Spn DPM-DC inh)
CC(=O)Nc1ccc(NS(=O)(=O)Cc2ccccc2)cc1	none
CC(NC(=O)OCc1ccccc1)C(=O)NCC1CCCO1 (stereo not given)	none
COc1ccc2c(c1)c(=O)oc1cc(OCC(=O)N3CCC(C)CC3)ccc12	Fluor 339 460 3.5 (not shown: Spn DPM-DC inh)
COc1cc(OC)c2c(C)cc(=O)oc2c1	Fluor 339 460 3.8 (not shown: Spn DPM-DC inh)
O=C(NCCO)c1nc(NCCO)c2ccccc2n1	none
Cn1c(=O)c2c(nc(NCCO)n2CCc2ccccc2)n(C)c1=O	none
Cc1sc2nc3ccc(N4CCCC4)nn3c(=O)c2c1C	Fluor 339 460 2.06 (not shown: Spn DPM-DC inh)
COCCn1nnnc1CN(Cc1cccnc1)Cc1cc2cc(OC)ccc2[nH]c1=O	Fluor 339 460 2.2, Spn DPM-DC inh active
Cc1ccccc1OCCCN1CCCC1	Spn MK inh 43
COc1cc(OC)cc(-c2cc3nc4c(c(N5CCN(c6ncccn6)CC5)n3n2)CCCC4)c1	Fluor 339 460 3.8
CCc1cc2c(=O)c(Oc3ccccc3F)c(C)oc2c(CN(C)C)c1O	Fluor 339 460 2.2 (not shown: Spn DPM-DC inh)
Cc1ccccc1OCCCCCn1ccnc1	none
CC(C)CC(c1nnnn1Cc1ccco1)N1CCN(c2cccc(Cl)c2)CC1 (stereo not given)	none
CCN(CC)c1ccc(C2C(C(=O)Nc3ccccn3)=C(C)NC3=C2C(=O)CC(C)(C)C3)cc1 (stereo not given)	none
Cc1c(C(=O)N2CC(C)OC(C)C2)oc2ccccc12 (stereo not given)	none
Cc1ccc(N2CC(C(=O)N3CCc4ccccc4C3)CC2=O)cc1 (stereo not given)	none
CCCCn1c(SCC(=O)NCc2ccccc2)nc2ccc(N3CCOCC3)cc2c1=O	Fluor 339 460 2.23
Cc1cc(C(=O)NCc2ccccc2)c(=O)[nH]c1C	Fluor 339 460 2.1 (not shown: Spn DPM-DC inh)
CCOC(=O)c1[nH]c2ccc(OC)cc2c1NC(=O)C(C)N1CCC2(CC1)OCCO2 (stereo not given)	Fluor 339 460 3.8 (not shown: Spn DPM-DC inh)
Cc1ccc(C)c(S(=O)(=O)Nc2ccc3scnc3c2)c1	none
N#Cc1nc(COc2ccc(-c3ccccc3)cc2)oc1NCCCN1CCOCC1	none
COc1ccc(/C(O)=C2/C(=O)C(=O)N(CCN(C)C)C2c2ccc(OC)c(OC)c2)c(C)c1 (stereo not given)	none
COc1ccccc1-n1c(=O)[nH]c2c(C(N)=O)nc(C3CCCCC3)nc21	none
Cn1c(C(C#N)C(=O)c2ccco2)nc2ccccc21 (stereo not given)	none
OCCCc1nc2n(n1)C(c1ccccc1Cl)C=C(c1cccs1)N2 (stereo not given)	Fluor 339 460 3.8 (not shown: Spn DPM-DC inh)
O=C(CNC(=O)C1CCCCC1)NCCCO	none
CCN(CC)CCOC(=O)c1c(C)n(C)c2ccc(OC)cc12	none
CCOc1ccccc1C(=O)NCC(=O)OCC(=O)c1ccc2c(c1)OCCO2	Spn PMK inh 26
COc1cc(Cn2cnnn2)ccc1O	none
CCOC(=O)C(/C(N)=N/C(=O)Nc1ccccc1)=C(\C)O	none
Fc1ccc2c(c1)[C@H]1OCC[C@H]1[C@@H](c1ccco1)N2	Fluor 339 460 2.7
O=c1[nH]c2cc3c(cc2cc1C(c1nnnn1Cc1ccccc1)N1CCCc2ccccc21)OCO3 (stereo not given)	none
O=C(NCC(c1cccnc1)N1CCN(c2ccccc2F)CC1)c1ccccc1 (stereo not given)	none
O=C(c1cc2nc(-c3ccco3)cc(C(F)(F)F)n2n1)N1CCCCCC1	Fluor 339 460 2.2 (not shown: Spn DPM-DC inh)
O=C(NC1CCCc2ccccc21)C1CCN(c2c3c(nc4ncnn24)CCC3)CC1 (stereo not given)	Fluor 339 460 4.71 (not shown: Spn DPM-DC inh)
CCOC(=O)C1CCN(C(=O)c2cn(-c3ccccc3)nc2-c2cccnc2)CC1	none
Nc1c(C(=O)NC2CC2)c2nc3ccccc3nc2n1-c1ccc2c(c1)OCO2	Fluor 339 460 3.2 (not shown: Spn DPM-DC inh)
CC(=O)c1cnc2nc(C)nn2c1C	none
Cc1cccn2c(=O)c3cc(C(=O)NCc4ccco4)c(=N)n(CCc4ccccc4)c3nc12	Fluor 339 460 3.78 (not shown: Spn DPM-DC inh)
Cc1nn2c(N3CCN(C(=O)c4ccco4)CC3)cc(C(C)(C)C)nc2c1-c1ccccc1	Fluor 339 460 2.6
CCOCCCn1c(=N)c(C(=O)Nc2cc(C)on2)cc2c(=O)n3ccccc3nc21	Fluor 339 460 2.1 (not shown: Spn DPM-DC inh)
COC(=O)c1ccccc1S(=O)(=O)N(Cc1cc2ccc(OC)cc2[nH]c1=O)CC1CCCO1 (stereo not given)	Spn PMK inh 25.0
CCOc1c(C(N)=O)c(-c2ccccc2)c2c(=O)[nH]c3ccccc3n12	Fluor 339 460 3.8 (not shown: Spn DPM-DC inh)
CCN(C(=O)COc1cc(=O)n(C)c2ccccc12)c1cccc(Cl)c1	none
CCOC(=O)CSc1nc2ccc(N3CCOCC3)cc2c(=O)n1Cc1ccc2c(c1)OCO2	Fluor 339 460 2.27
CCOC(=O)c1c(NS(=O)(=O)c2cccc(OC)c2)sc2c1CCC2	none
Cc1ccc2cc3cc(C(=O)N4CCN(C(=O)c5ccco5)CC4)sc3nc2c1	none
CC(C)(C)C1CCC2(CC1)C(C#N)=C(SCC(=O)NC1CCCCC1)NC(=O)C2C#N (stereo not given)	none
COc1ccccc1-n1c(=O)[nH]c2c(C(N)=O)nc(-c3cccnc3)nc21	Fluor 339 460 2.5 (not shown: Spn DPM-DC inh)
O=C(NCc1ccco1)c1cc2ccc(O)cc2oc1=O	Fluor 339 460 3.8 (not shown: Spn DPM-DC inh)
O=C1NCCN1C(=O)C12CC3CC(CC(C3)C1)C2	none
CCN1C=C(C(=O)OC)C(c2cccc(C)c2)C(C(=O)OC)=C1	Fluor 339 460 2.2 (not shown: Spn DPM-DC inh)
C=CCSc1nc2nc(C)cc(C)n2n1	none
Cc1csc2nc(=O)c3ccccc3n12	Fluor 339 460 3.7 (not shown: Spn DPM-DC inh)
CCOC(=O)c1[nH]c2ccc(OC)cc2c1NS(=O)(=O)c1ccc(OC)cc1OC	none
COc1ccc(OC)c(C2=NOC(C(=O)Nc3cccnc3)C2)c1 (stereo not given)	none
Cc1ccc(C)c(OCCOCCN2CCOCC2)c1	none
CN1C(=O)c2cccc(NC(=O)C3CCCCC3)c2C1=O	none
CSc1nnc2c3c4c(sc3nc(-n3nc(C)cc3C)n12)COC(C)(C)C4	Fluor 339 460 3
O=C(Nc1nnc(-c2ccc3c(c2)OCCO3)o1)c1ccc(Cc2ccccc2)cc1	Fluor 339 460 2.1 (not shown: Spn DPM-DC inh)
CCOc1ccccc1NC(=O)CCSc1nc2n[nH]c(C)c2c(=N)n1-c1ccccc1Cl	none
Cn1c2ccccc2c2ncn(CCCN3CCOCC3)c(=O)c21	Fluor 339 460 2.39
O=C(N1CCCCCC1)N1CCN(C(=O)N2CCOCC2)CC1	none
